Results from ChEMBL document CHEMBL4513216, “Probing the Open Global Health Chemical Diversity Library for Multistage-Active Starting Points for Next-Generation Antimalarials” (ACS Infect Dis, 2020).
Screen size: about 69,000 compounds; about 8,600 (12%) showed an effect of 50% or more. Shown is part of a subset that was picked to be rich in strong results.

These compounds were tested on Plasmodium berghei (assay: Screen against P. berghei liver stage (PbLuc), transformed with Luciferase, at 10uM). Conditions: tested at 10 uM.
Format: functional, HepG2

Question: For `COc1ccc2c(c1)CN(C)C(=O)CCN2CC(O)C(F)(F)F` (configuration not stated), which INHIBITION is on record?
Answer: -8.04%

Question: `CCC(C)N(CC)C(=O)c1ccc2[nH]nnc2c1` (configuration not stated) was tested. Which INHIBITION did it give?
Answer: -29.1%

Question: `Cc1cc(NC(=O)NCc2ccc(C)s2)no1` was tested. Which INHIBITION did it give?
Answer: 56.8%

Question: Which INHIBITION does the source give for `Cc1cc(C(=O)NCCC(C)C)ccc1NS(C)(=O)=O` here?
Answer: 65.6%

Question: `Cc1[nH]c2c(F)cccc2c1CC(=O)NCCCc1csc(N)n1` was tested. Which INHIBITION did it give?
Answer: 1.24%

Question: Which INHIBITION does the source give for `Cc1nn(C)c(Cl)c1CNCc1cccnc1N1CCN(C)CC1` here?
Answer: 13.4%

Question: `Cc1cccc(Nc2cc(C3CCCN(CC(N)=O)C3)ccn2)n1` (configuration not stated) was tested. Which INHIBITION did it give?
Answer: 81.55%

Question: `O=C(NCC(=O)N1CCCC1Cc1cccc(F)c1)C1CCCC1` (configuration not stated) was tested. Which INHIBITION did it give?
Answer: 7.19%

Question: `Cc1cc(CN2CCc3nc(-c4ccncc4)nc(O)c3CC2)c(C)s1` was tested. Which INHIBITION did it give?
Answer: 83.3%

Question: With `CN1[C@H](CO)C[C@H](CNCc2ccc(CO)o2)[C@@H]1c1ccccc1F` as the compound, how does the INHIBITION read?
Answer: 28.7%

Question: For `O=C1COc2cc(C(=O)NS(=O)(=O)c3cc(Cl)ccc3Cl)ccc2N1`, which INHIBITION is on record?
Answer: 37.4%

Question: With `CCN(CC)CCCN1CCN(c2nc(C)cnc2C)CC1` as the compound, how does the INHIBITION read?
Answer: 71.1%

Question: For `O=C(C1CCCCC1)N1CCC2(CCCN2CC2CC2)CC1`, which INHIBITION is on record?
Answer: 50.7%

Question: `CCc1nc(C)sc1CN(Cc1ccncc1)C1CCN(C)CC1` was tested. Which INHIBITION did it give?
Answer: 18.8%

Question: How did the INHIBITION turn out when `Cc1nc(CN(Cc2ccncc2)C2CCN(C)CC2)cs1` was run?
Answer: 8.46%

Question: For `COC(=O)C1CCN(c2cc(C)nc(-c3ccncc3)n2)CC1`, which INHIBITION is on record?
Answer: -53.5%

Question: For `Cc1ncccc1CNCC1COC2(CCCCC2)O1` (configuration not stated), which INHIBITION is on record?
Answer: 74.9%

Question: For `COc1ccc(C2CCCN2Cc2ccc(S(=O)(=O)N(C)C)o2)cc1` (configuration not stated), which INHIBITION is on record?
Answer: 37.4%

Question: With `Cc1nc(CO[C@@H]2CN(Cc3ccco3)[C@@H]3COC[C@@H]32)cs1` as the compound, how does the INHIBITION read?
Answer: 18.2%

Question: With `CC(=O)N1CCN([C@@H]2CC[C@@H](N(C)C(=O)C3CCCCC3)[C@H]2O)CC1` as the compound, how does the INHIBITION read?
Answer: 39.7%

Question: Which INHIBITION does the source give for `CCN(CC)[C@@H]1CN(C(=O)c2ccnnc2)[C@@H]2CCCO[C@H]12` here?
Answer: -62.8%

Question: How did the INHIBITION turn out when `CN1CCN(C2CCN(CCOc3cccc(F)c3)CC2)C1=O` was run?
Answer: 5.9%

Question: Which INHIBITION does the source give for `Cc1nc(C)n(CC2CN(CC(=O)Nc3nccs3)CCO2)n1` (configuration not stated) here?
Answer: 30.1%

Question: For `Cc1ccc(C(=O)N2CCc3ccc(=O)n(CCN(C)C)c3CC2)o1`, which INHIBITION is on record?
Answer: -17.2%

Question: For `Cc1nc(N(C)C)nc(N2CCC3(CC2)CNC(=O)O3)c1C`, which INHIBITION is on record?
Answer: -12.1%

Question: With `CC(=O)NC1CCCN(C(=O)NCCOc2ccc3c(c2)OCO3)C1` (configuration not stated) as the compound, how does the INHIBITION read?
Answer: 15.6%

Question: Which INHIBITION does the source give for `O=C(NCc1cccs1)[C@]12COC[C@H]1CN(c1ncccn1)C2` here?
Answer: 2.41%

Question: Which INHIBITION does the source give for `O=S(=O)(C1CC1)N1CCO[C@H]2[C@H](Oc3cccnc3)CC[C@@H]21` here?
Answer: -21.1%

Question: `CN(C)C(=O)N1CC[C@@H](c2ccc3ccccc3c2)[C@H](O)C1` was tested. Which INHIBITION did it give?
Answer: 2.18%

Question: `CS(=O)(=O)N1CC[C@H]2O[C@H](C(=O)NCCc3ccncc3)CC[C@H]21` was tested. Which INHIBITION did it give?
Answer: -35.9%

Question: Which INHIBITION does the source give for `CCN1CCCn2c(nc(CNC(=O)c3cnoc3C)cc2=O)C1` here?
Answer: -24%

Question: With `COc1ccc(CN2CCC3(CC2)CN(c2ccccn2)CCO3)cc1` as the compound, how does the INHIBITION read?
Answer: 26.4%

Question: How did the INHIBITION turn out when `CCCN1C[C@@H]2CC[C@H]1CN(C(=O)c1ccc(N(C)CCO)cc1)C2` was run?
Answer: 43.9%

Question: `COC(=O)N1CCC(Nc2ccc(Cl)c(C#N)n2)CC1` was tested. Which INHIBITION did it give?
Answer: 8.12%

Question: For `CN(C)c1cc2c(nn1)CCN(C(=O)C1Cc3ccccc3O1)C2` (configuration not stated), which INHIBITION is on record?
Answer: 56.4%

Question: Which INHIBITION does the source give for `Cc1csc(CN2CC[C@H]3C[C@@H](c4noc(C)n4)O[C@@H]3C2)n1` here?
Answer: 29%

Question: `COCc1ccc(C(=O)N2CC[C@@](O)(COC)C(C)(C)C2)o1` was tested. Which INHIBITION did it give?
Answer: -26.2%

Question: `NCCC(=O)Nc1ccc(-c2ccccc2)cc1` was tested. Which INHIBITION did it give?
Answer: 14.5%

Question: `CCN(C(=O)CCc1ccc2c(c1)OCO2)C1CC(=O)NC1=O` (configuration not stated) was tested. Which INHIBITION did it give?
Answer: 7.97%

Question: With `Cc1occc1C(=O)NCC(=O)N(C)CCCOc1ccc(F)cc1` as the compound, how does the INHIBITION read?
Answer: 26.7%

Question: `COc1cccc(-n2nc(C(C)=O)c(C(C)=O)c2C)c1` was tested. Which INHIBITION did it give?
Answer: -17%

Question: Which INHIBITION does the source give for `COC(=O)COc1nc(C(C)C)no1` here?
Answer: 7.25%

Question: How did the INHIBITION turn out when `Cc1cnn(C2CCCN(C(=O)Cc3c(C)nn(C)c3C)C2)c1` (configuration not stated) was run?
Answer: 53.9%

Question: Which INHIBITION does the source give for `CC(=O)Nc1sc2c(c1C(=O)O)CCc1ccccc1-2` here?
Answer: 11.1%

Question: `CC(CNS(C)(=O)=O)Oc1cccc(Cl)c1` (configuration not stated) was tested. Which INHIBITION did it give?
Answer: 23.8%

Question: How did the INHIBITION turn out when `Cc1c(NC(C)C(C)C)cccc1C(=O)NCc1nnc(C)n1C` (configuration not stated) was run?
Answer: -20.8%

Question: How did the INHIBITION turn out when `COc1ccccc1OC1CN(C(=O)Cc2c(C)nc(N)nc2C)C1` was run?
Answer: 1.71%

Question: With `Cc1nc2sccn2c1C(=O)N1CCc2c(nc(N(C)C)[nH]c2=O)C1` as the compound, how does the INHIBITION read?
Answer: 51.8%

Question: With `COc1ccc2c(c1)OCC(Cc1ccc(N)nc1C)C2` (configuration not stated) as the compound, how does the INHIBITION read?
Answer: 76.3%

Question: `O=C(CN1CCCCC1Cn1cncn1)NCCc1ccsc1` (configuration not stated) was tested. Which INHIBITION did it give?
Answer: -81.3%

Question: Which INHIBITION does the source give for `CN1C(=O)CC(c2cnn(C)c2)C12CCN(C(=O)c1cscn1)CC2` (configuration not stated) here?
Answer: 61.4%

Question: With `Cc1nnc(SC2CCN(c3sccc3C#N)C2=O)[nH]1` (configuration not stated) as the compound, how does the INHIBITION read?
Answer: 40.7%

Question: How did the INHIBITION turn out when `Cc1cc(C)n(CCN(C)Cc2c[nH]nc2-c2ccc3c(c2)OCO3)n1` was run?
Answer: 26.7%

Question: How did the INHIBITION turn out when `CC(C)OCCC(=O)NCCc1csc(N2CCCC2)n1` was run?
Answer: 48.3%

Question: For `CNc1cncc(C2CCCN2C(=O)Cn2ccnc2C)n1` (configuration not stated), which INHIBITION is on record?
Answer: 2.915%

Question: For `Cc1cc(CN(Cc2cccs2)CC2CCCO2)on1` (configuration not stated), which INHIBITION is on record?
Answer: 19.4%

Question: For `Cc1ccc(C(=O)N2CC[C@H]3[C@@H]2CCC(=O)N3c2ccccc2)cn1`, which INHIBITION is on record?
Answer: 16.8%

Question: For `CN1CCN2C[C@@H](CO)[C@H](c3ccccc3)[C@H]2C1`, which INHIBITION is on record?
Answer: 17.7%

Question: Which INHIBITION does the source give for `O=C(c1ccc(COc2ccc(Cl)cc2)o1)N1N=CCC1(O)C(F)(F)F` (configuration not stated) here?
Answer: 89.3%

Question: `CCCn1ncc2c(C(=O)Nc3cnn(CC)c3C)cc(C3CC3)nc21` was tested. Which INHIBITION did it give?
Answer: -9.98%

Question: How did the INHIBITION turn out when `COc1cc(CNC2CCc3nc(C)nn3C2)cc2c1OCO2` (configuration not stated) was run?
Answer: -43.6%

Question: `c1ccc(CN2CCN(Cc3cnc(C4CCCCO4)nc3)CC2)cc1` (configuration not stated) was tested. Which INHIBITION did it give?
Answer: 10.9%

Question: Which INHIBITION does the source give for `Cn1cc(CCNCc2cc(Cl)c3c(c2)OCCO3)cn1` here?
Answer: -9.4%

Question: How did the INHIBITION turn out when `CC(=O)N[C@@H]1Cc2ccccc2[C@H]1Nc1cc(C2CC2)ncn1` was run?
Answer: 35%

Question: Which INHIBITION does the source give for `O=c1[nH]c(CN2CCCC(Cn3cncn3)C2)nc2ccccc12` (configuration not stated) here?
Answer: 21.01%

Question: For `Cc1ccccc1C(=O)NCCCN1CCc2ccccc2C1`, which INHIBITION is on record?
Answer: 25.6%

Question: For `CCN1CCN(c2ncc(-c3cc(C)no3)c(-c3ccoc3C)n2)CC1`, which INHIBITION is on record?
Answer: 48.9%
